Hit rate of the full screen: of about 96,000 compounds, about 100 (0.1%) were called active.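 How the source made its calls: active means activation at 2 µM above a set limit, the mean plus 5 SD (cut at about 37% in these data); inactive means the rest.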 Many of the other results were omitted from the sample, so actives are more common in it than they were.

In this assay the target is Tyrosine-protein phosphatase non-receptor type 22 (Homo sapiens) (UniProt Q9Y2R2). The experiment in a line: enhancers of human PTPN22 catalytic activity – biochemical, DiFMUP fluorescence, 2 µM, primary screen (AID 697). The settings on record: recombinant LYP, at 2 µM, hits give high values, 0 = plate median, 100 = signal doubled.
Chain of Tyrosine-protein phosphatase non-receptor type 22 (Homo sapiens) (Q9Y2R2 whole entry, looked up): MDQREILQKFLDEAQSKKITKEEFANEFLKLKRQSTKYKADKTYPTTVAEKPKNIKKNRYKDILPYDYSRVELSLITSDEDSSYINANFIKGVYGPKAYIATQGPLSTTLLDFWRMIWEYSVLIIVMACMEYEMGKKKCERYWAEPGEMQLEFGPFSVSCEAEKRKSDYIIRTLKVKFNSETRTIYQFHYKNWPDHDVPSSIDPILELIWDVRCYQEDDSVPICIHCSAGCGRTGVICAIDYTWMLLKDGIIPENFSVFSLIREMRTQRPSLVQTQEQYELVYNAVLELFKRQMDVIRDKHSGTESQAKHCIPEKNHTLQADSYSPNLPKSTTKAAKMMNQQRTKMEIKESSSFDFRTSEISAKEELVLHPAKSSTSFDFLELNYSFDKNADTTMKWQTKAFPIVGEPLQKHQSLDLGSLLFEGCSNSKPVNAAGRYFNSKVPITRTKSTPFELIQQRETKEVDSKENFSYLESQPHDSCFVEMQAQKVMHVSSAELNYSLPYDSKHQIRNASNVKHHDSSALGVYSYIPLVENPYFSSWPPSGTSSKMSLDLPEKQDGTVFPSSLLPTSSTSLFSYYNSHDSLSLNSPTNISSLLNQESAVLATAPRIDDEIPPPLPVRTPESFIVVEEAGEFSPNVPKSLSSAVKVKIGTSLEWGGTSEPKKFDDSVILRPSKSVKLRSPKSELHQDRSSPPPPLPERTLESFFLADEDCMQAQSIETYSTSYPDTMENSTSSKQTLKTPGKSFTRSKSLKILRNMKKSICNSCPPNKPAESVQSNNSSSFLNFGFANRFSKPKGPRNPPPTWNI
As to `COCCCNC(=O)C1CC(=O)N(CCc2ccccc2)C1` (centres undefined), the activation is 3.1% (inactive). Turning to `COCc1cc(C)nc2sc3c(=O)n(-c4cccc5ccccc45)nnc3c12`, the activation is -7.5% (inactive). With `C=CCn1c(Oc2ccc(C(=O)OC)cc2)nc2c1c(=O)n(C)c(=O)n2C`, the activation is -3.9% (inactive). For `CCOc1c(Br)cc(/C=C2\C(=O)N(CCC#N)N=C2C)cc1OC` the value was -0.1% (inactive); for `O=C(CCCn1c(SCC(=O)c2ccccc2)nc2ccccc2c1=O)NCC1CCCO1` (centres undefined), -4.2% (inactive). As for `COc1cc(N2CCCC2)c(OC)cc1/C=C(/C#N)c1cccc(Br)c1`, the activation is -2.3% (inactive). Then `Cc1onc(-c2ccccc2Cl)c1C(=O)OCC(=O)c1ccccc1`, with 13.5% (inactive); and `CCN(CC)CCn1c2ccc(Cl)cc2c2nc(C)sc21`, with -0.1% (inactive); and `CCOC(=O)C1CSC(CC(=O)Nc2ccc(OCC)cc2)C(=O)N1` (centres undefined), with 4.7% (inactive).

As for `CCOC(=O)N1CCN(Cc2nc(N)nc(Nc3ccc(C)cc3)n2)CC1`, the activation was 7.7% (inactive). As for `O=C(COc1ccc2c(C(F)(F)F)cc(=O)oc2c1)Nc1ccc2c(c1)OCCO2`, the activation was -12.8% (inactive). For `CC(C)CNC(=O)CC(c1ccccc1)c1c(O)ccc2ccccc12` (centres undefined) the value was -3.2% (inactive). Then `COc1ccccc1CNS(=O)(=O)c1ccc(C)cc1`, with -13.5% (inactive). Then `CCN(CC)CCNC(=O)CCCCCn1c(=O)[nH]c2cc(C(=O)OC)ccc2c1=O`, with 6.8% (inactive); and `COC(=O)c1cccc(N(C(=O)c2ccco2)C(C(=O)NC2CCCC2)c2ccco2)c1` (centres undefined), with 6.5% (inactive); and `CCSc1ccccc1C(=O)NCc1ccc(OC)cc1`, with -18.7% (inactive).

Turning to `O=C(/C=C/c1ccc(Cl)cc1Cl)c1cccnc1`, the activation is 2.2% (inactive).

Consider `Cc1nn(Cc2ccccc2)c2c1C(c1ccccc1)C(C#N)=C(N)O2` (centres undefined), for which the activation was -7.2% (inactive). `CCCCNS(=O)(=O)c1ccc(S(=O)(=O)n2cnc3ccccc32)cc1`: the activation is -10.5% (inactive).

Consider `O=C(NC1CC1)c1ccc2c(c1)NC(=O)c1ccccc1S2`, for which the activation was 3.4% (inactive). For `CC(=O)c1cc2c(cc1NC(=O)CN1CCCCCC1)OCO2` the value was -5.9% (inactive).

`COc1ccc(N(CC(=O)N/N=C/c2cccc3c2OCCO3)S(=O)(=O)c2ccc(NC(C)=O)cc2)cc1`: the activation is 7.5% (inactive).

With `CN(C)c1ccc(/C=C2\NC(=S)N(Cc3ccccc3)C2=O)cc1`, the activation was -19.7% (inactive). For `COc1ccc(OC)c(-n2nnnc2SCC(=O)Nc2cc(C)ccc2OC)c1` the value was 2.6% (inactive); for `N/C(=N\OC(=O)c1cc(-c2ccccc2)nc2ccccc12)c1ccncc1`, -7.1% (inactive). Then `O=C(CCNS(=O)(=O)c1ccccc1C(F)(F)F)NCc1ccc2c(c1)OCO2`, with 13.9% (inactive).

On to `CN(C)C(=O)c1cc(Br)ccc1Cl`, for which the activation was -3.6% (inactive). As to `O=C(Cc1ccc2c(c1)CCCC2)Nc1ccccc1Cl`, the activation is 5.5% (inactive).

Consider `CCn1nccc1C(=O)Nc1ccc(S(=O)(=O)NC23CC4CC(CC(C4)C2)C3)cc1`, for which the activation was 4.2% (inactive).

`CCc1ccc(C2C(C#N)=C(N)Oc3n[nH]c(CC(=O)OC)c32)cc1` (centres undefined): the activation was 5.3% (inactive). For `CCCc1nc2oc3c(OCC)ncnc3c2c2c1COC(C)(C)C2` the value was -1.3% (inactive); for `COC(=O)c1ccccc1NC(=O)Cc1ccccc1OC`, -0.7% (inactive). Then `O=C(NC1CCCC1)C(c1ccccn1)N(C(=O)c1csnn1)C1CCCC1` (centres undefined), with -2.6% (inactive); and `CC(=O)N/C(=C/c1ccc(Cl)cc1)C(=O)NCCc1c[nH]c2ccccc12`, with -3% (inactive). With `O=C(COC(=O)c1ccccc1SCC(=O)NC1CCCCC1)NC1CCCCC1`, the activation was -5.6% (inactive). For `O=C1OC(c2ccc(Cl)cc2)=N/C1=C\c1cccnc1` the value was 7.7% (inactive).

With `CCn1c(/C=C/c2ccc([N+](=O)[O-])o2)nc2ccccc2c1=O`, the activation was -10.9% (inactive). As for `CCCCCCc1cc2cc(-c3nnc(-c4cccc(OC)c4)o3)c(=O)oc2cc1O`, the activation is -30.3% (inactive).

Consider `COC(=O)c1ccccc1Sc1c(/C=N/OCc2ccc(Cl)cc2)c(C(F)(F)F)nn1C`, for which the activation is -3.5% (inactive).

Turning to `COc1cccc(N(CC(=O)NCCSc2ccccn2)S(C)(=O)=O)c1`, the activation is -4.5% (inactive). Then `CCCCCOC(=O)c1ccc(N2C(=O)C3C4C=CC(C4)C3C2=O)cc1` (centres undefined), with 12.4% (inactive); and `Cc1ccn(C(CC(=O)c2ccc(Br)cc2)C(=O)O)n1` (centres undefined), with -7.9% (inactive). For `CC(C)c1cc(C(=O)O)n[nH]1`, the activation was 1.7% (inactive).

Consider `CCOc1ccccc1C(=O)NC1CC2CCCC(C1)N2Cc1ccccc1` (centres undefined), for which the activation is -12.3% (inactive). Then `Cc1ccc(NC(=O)CN2CCc3ccccc3C2)cc1`, with -4.9% (inactive); and `CC1=CC(=O)C=CC1(C)C(Cl)(Cl)Cl` (centres undefined), with 3.7% (inactive).

As to `N#Cc1ccsc1NC(=O)CN1CCCCC1`, the activation was 5.2% (inactive). For `N#CCCn1cnc2ccccc21` the value was 2% (inactive); for `CC(C)CC(=O)N1CCC(O)(CS(=O)(=O)Cc2ccccc2)CC1`, -3.4% (inactive). With `COc1ccc(NC(=O)C2C3C=CC(C3)C2C(=O)NCc2ccccn2)c(OC)c1` (centres undefined), the activation is -5% (inactive).

As for `COc1cc(C)c(C(C)C)cc1S(=O)(=O)n1ccnc1`, the activation is 9.7% (inactive). In the case of `CC(C)C(=O)NC(=S)Nc1ccccc1F`, the activation was -2.4% (inactive). Turning to `N#CCCn1ncc2ccccc21`, the activation is 44.2% (active). Turning to `Cc1ccc(S(=O)(=O)/N=C(\CN2CCOCC2)N2CCOCC2)cc1`, the activation is -1.4% (inactive). For the compound `O=C(Cc1c(O)c2ccccc2[nH]c1=O)NCc1ccccc1`, the activation was 3.6% (inactive). Then `Cn1c(CO)cnc1SCc1ccccc1`, with 5.8% (inactive); and `Cc1cc(-c2cccs2)nc(-n2cccc2)n1`, with 3.4% (inactive); and `c1ccc(-c2nc(NCc3ccco3)c3ccccc3n2)cc1`, with 8% (inactive). For `NC(=O)C1(N2CCCCC2)CCN(C2CC(=O)N(Cc3ccc(N4CCCC4=O)cc3)C2=O)CC1` (centres undefined) the value was -5.5% (inactive); for `C=CCn1c(SCCOc2ccc(OC)cc2)nnc1C(NC(=O)c1ccc(OC)cc1)C(C)C` (centres undefined), -4.5% (inactive). For `CCOC(=O)Cn1c(-c2cccnc2Cl)nc2ccccc21` the value was 15.2% (inactive). For `COC(=O)CSc1nc(C)c2ccc(OC)cc2n1`, the activation was -3.9% (inactive). For `Cc1ccc(S(=O)(=O)NC(=O)COc2ccccc2C)cc1` the value was -2.9% (inactive); for `CCOC(=O)c1cnc(SCc2nc(N)nc(Nc3ccc(OC)cc3)n2)nc1N`, 0.5% (inactive); for `COc1ccc(NC(=O)CC2COc3ccccc3O2)c(OC)c1` (centres undefined), 0.8% (inactive). For `CCC(C)NC(=O)c1ccccc1NC(=O)c1ccccc1N(C)S(C)(=O)=O` (centres undefined) the value was 0.7% (inactive). `COC(=O)/C=C/C(=O)NCc1ccco1`: the activation is -5.4% (inactive).

As to `CC(C)C(=O)Nc1ccc2c(c1)oc1ccccc12`, the activation was -1.6% (inactive). `O=C(Cn1c(-c2cscn2)nc2ccccc21)Nc1ccc(Cl)cc1`: the activation was 3% (inactive). With `Cc1noc(C)c1CSCC(=O)Nc1nc2ccc(Oc3ccccc3)cc2s1`, the activation is 1.8% (inactive).

As to `CC(C)C(=O)Nc1nnc(Sc2ccc(N(C)C)cc2)s1`, the activation was -2.7% (inactive). Then `O=C(CN1C(=O)NC(Cc2ccccc2)(Cc2ccccc2)C1=O)NCC1CCCCC1`, with 0.3% (inactive); and `Cc1cc(C)c2c(-n3cccc3)c(C(=O)NNS(=O)(=O)c3ccc(F)cc3)sc2n1`, with -0.7% (inactive).

Consider `COc1cccc(CNCCc2c[nH]c3ccccc23)c1OCc1ccccc1F`, for which the activation was 10.4% (inactive). For `CCOC(=O)C1=C(c2ccccc2)N=C2SCC(=O)N2C1c1ccc(O)c(OC)c1` (centres undefined) the value was 6.1% (inactive); for `COC(=O)c1cccc(-n2[nH]nnc2=S)c1`, -1.7% (inactive); for `COC(=O)[C@@H](NC(=O)Nc1cc(Cl)ccc1C)C(C)C`, 8.5% (inactive). For `CS(=O)(=O)N(CC(=O)N1CCN(Cc2ccccc2)CC1)c1ccc2c(c1)OCCO2` the value was -3.3% (inactive). For `COC(=O)C1(O)CC(C(C)C)=NN1C(=O)c1ccc(Cl)cc1` (centres undefined) the value was -5.9% (inactive); for `c1ccc(-c2nccc(-c3ccc(-n4cnc5ccccc54)cc3)n2)nc1`, -36.4% (inactive); for `OC(COc1ccc2ccccc2c1)Cn1cncn1` (centres undefined), -5.7% (inactive). In the case of `Cc1nn(Cc2ccc(F)cc2)c(C)c1NC(=O)c1noc2c1CCc1ccccc1-2`, the activation was 7.1% (inactive). `CCOC(=O)CNC(=O)CSc1nc2cccnc2n1CC`: the activation was -4.9% (inactive). `Clc1ccc(-n2nnnc2-c2cnc(-c3ccccn3)nc2-c2cccs2)cc1`: the activation was 3.1% (inactive). For `CCN(CC)CCNc1ccc(Cl)cc1[N+](=O)[O-]` the value was 14% (inactive); for `FC(F)(F)c1nc2ccccc2nc1N/N=C/c1ccc(Cl)cc1`, 5.5% (inactive); for `CCOC(=O)C(=CNc1cccc(C)n1)C(=O)OCC`, 6.8% (inactive). Then `Cc1cccc(C)c1OC(=O)CSc1nnc(-c2ccccc2)o1`, with 1.3% (inactive). Then `COc1cccc(C(=O)Nc2ccc(NC(=O)c3ccco3)cn2)c1`, with 6.7% (inactive). Consider `CCOc1ccc(NC(=O)C2CC(=O)N=C(N)S2)cc1` (centres undefined), for which the activation was -0.7% (inactive). Turning to `COc1ccccc1C(=O)Nc1ccc(NC(=O)c2ccco2)c(C)c1`, the activation is 7.2% (inactive). Then `Cc1ccc2[nH]c3c(=O)n(Cc4ccccn4)cnc3c2c1`, with -0.9% (inactive); and `CC(C)C(=O)Nc1cccc(NC(=S)NC(=O)C(c2ccccc2)c2ccccc2)c1`, with -14% (inactive). For `COc1ccc(N2CCN(C(=O)CNC(=O)c3ccc(C(C)(C)C)cc3)CC2)cc1` the value was -8.3% (inactive).

For the origin of these results see PubChem BioAssay AID697 (Columbia University Molecular Screening Center, 2007).
